Experimental data reported in PubChem BioAssay.
Several values for one entry are separate records, joined by “and”; a condition that tells them apart may be missing. Equal values may be shown once. Activity calls are given as the source filed them.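 How the source made its calls, unless noted: active means inhibition at or above 50% relative to wild type and mutant plate controls; inactive means inhibition below 50%.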

Legend:
[1] = inhibitors of TNFa-induced NFkB p65 translocation, primary screen, imaging, HUVEC, MLSMR starter and 10KST1 sets (AID 438;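 active means inhibition above 20% together with a positive visual image hit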;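 further: compound added about 3h40 before a 20 min TNFalpha stimulation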;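 on inhibition: signal is the nuclear over cytoplasmic p65 intensity ratio per well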); settings: HUVEC TNFa-induced p65 nuclear translocation; cell count: measured here: nuclei count (cytotoxicity indicator), at 2.08 µM; inhibition: at 2 µM, stronger effect = higher value, 0% TNFa-plus-vehicle, 100% no-TNFa wells
[2] = reduction of polyQ htt aggregates in cells – imaging, exon1htt(103Q)mCFP cells, high-content imaging, primary screen (AID 483;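 active means visual image review flags a hit and inhibition of aggregation exceeds 20%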;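 further: compound exposure lasted 3 days before fixation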;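 on nuclei count: percent of the per-plate median nuclei count of sample wells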); settings: exon1htt(103Q)mCFP cell line, aggregate imaging, at 2 µM; inhibition of aggregation: stronger effect = higher value; nuclei count: measured here: cell count, toxicity
[3] = endothelial E-selectin expression blockers – imaging, HUVEC, immunofluorescence, MLSMR starter and 10KST1 sets, primary screen (AID 487;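 active means visually confirmed hit in the image check and inhibition above 20%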;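 on inhibition: signal is fraction of cell area covered by stained E-selectin grains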;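 on nuclei count: 100% = median nuclei count of all wells on the same plate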); settings: HUVEC TNFalpha-induced E-selectin immunofluorescence imaging, at 2 µM; inhibition: stronger effect = higher value; nuclei count: measured here: cell number, toxicity
[4] = Primary imaging screen for DUSP6 inhibitors that restore phospho-Erk in transfected HeLa cells, chemical complementation (AID 609;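 active means compounds giving at least 50% inhibition in the cell-based MKP-3 phosphatase rescue imaging test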;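 on inhibition: phospho-Erk level distribution per well compared with pooled transfected vehicle control wells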); settings: HeLa MKP-3 transfected, phospho-Erk imaging KS statistic, at 10 µM, cells stimulated with TPA for 15 min
[5] = biological target: Dual specificity protein phosphatase 6 (Homo sapiens) (UniProt Q16828); test: as above; settings: HeLa MKP-3 transfected, phospho-Erk imaging KS statistic; at 10 µM; stronger effect = higher value; cells stimulated with TPA for 15 min
Sequence of Dual specificity protein phosphatase 6 (Homo sapiens) (Q16828 whole entry, looked up): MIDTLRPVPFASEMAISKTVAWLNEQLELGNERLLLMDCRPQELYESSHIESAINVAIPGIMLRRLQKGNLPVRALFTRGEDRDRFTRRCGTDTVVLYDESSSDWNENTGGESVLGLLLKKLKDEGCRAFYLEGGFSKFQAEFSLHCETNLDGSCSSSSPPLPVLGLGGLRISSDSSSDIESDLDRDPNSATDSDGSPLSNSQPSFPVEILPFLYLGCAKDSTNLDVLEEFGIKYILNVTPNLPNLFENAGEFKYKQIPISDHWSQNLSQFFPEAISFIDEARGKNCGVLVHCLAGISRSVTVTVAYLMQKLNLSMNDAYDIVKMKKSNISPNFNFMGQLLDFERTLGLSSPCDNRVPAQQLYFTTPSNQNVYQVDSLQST

[6] = biological target: Voltage-gated potassium channel subunit beta-2 (Rattus norvegicus) (UniProt P62483); test: inhibitors of rat Kvbeta2 reductase activity – biochemical, NADPH fluorescence, primary screen (AID 622;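 active means fluorescence slope higher than the sample average by over 3 SD, cut at about -0.22 in these data, passing the limit was not always enough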;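 further: slope of raw intensity against log time taken from 70 to 1610 s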); settings: recombinant KvBeta, 4-cyanobenzaldehyde reduction, at 10 µM, stronger effect = higher value
Sequence of Voltage-gated potassium channel subunit beta-2 (Rattus norvegicus) (P62483 whole entry, looked up): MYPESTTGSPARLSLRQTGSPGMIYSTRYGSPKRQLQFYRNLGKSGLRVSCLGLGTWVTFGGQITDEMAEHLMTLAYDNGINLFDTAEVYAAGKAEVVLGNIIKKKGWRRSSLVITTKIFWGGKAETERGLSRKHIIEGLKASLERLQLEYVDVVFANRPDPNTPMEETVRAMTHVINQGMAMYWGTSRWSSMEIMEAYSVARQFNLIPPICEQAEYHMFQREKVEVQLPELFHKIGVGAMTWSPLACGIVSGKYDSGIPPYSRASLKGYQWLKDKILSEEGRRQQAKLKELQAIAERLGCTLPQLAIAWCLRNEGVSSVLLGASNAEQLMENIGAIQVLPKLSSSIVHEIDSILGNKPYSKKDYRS

[7] = biological target: Voltage-gated potassium channel subunit beta-2 (Rattus norvegicus) (UniProt P62483); test: enhancers of rat Kvbeta2 NADPH turnover – biochemical, NADPH fluorescence, primary screen (AID 623;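 active means NADPH fluorescence slope more negative than the mean of all samples by about 3 SD, 99.7% confidence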;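 further: fluorescence intensity change per second fitted from 20 to 320 s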); settings: Recombinant KvBeta, NADPH fluorescence decrease slope, 10 min; at 10 µM; stronger effect = lower value
[8] = biological target: Muscarinic acetylcholine receptor M4 (Homo sapiens) (UniProt P08173); test: M4-linked GIRK flux change, two-sided – cell-based, HEK293 M4/GIRK, thallium flux, BTC-AM, M4 allosteric agonist project, primary screen (AID 625;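 active means fluorescence slope after compound addition differing from the mean of all tested samples at 99.7% confidence, mostly higher but some lower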;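 further: thallium influx through GIRK channels coupled to M4 in HEK293 cells with BTC-AM dye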); settings: at 10 µM, actives lie on both sides
Sequence of Muscarinic acetylcholine receptor M4 (Homo sapiens) (P08173 whole entry, looked up): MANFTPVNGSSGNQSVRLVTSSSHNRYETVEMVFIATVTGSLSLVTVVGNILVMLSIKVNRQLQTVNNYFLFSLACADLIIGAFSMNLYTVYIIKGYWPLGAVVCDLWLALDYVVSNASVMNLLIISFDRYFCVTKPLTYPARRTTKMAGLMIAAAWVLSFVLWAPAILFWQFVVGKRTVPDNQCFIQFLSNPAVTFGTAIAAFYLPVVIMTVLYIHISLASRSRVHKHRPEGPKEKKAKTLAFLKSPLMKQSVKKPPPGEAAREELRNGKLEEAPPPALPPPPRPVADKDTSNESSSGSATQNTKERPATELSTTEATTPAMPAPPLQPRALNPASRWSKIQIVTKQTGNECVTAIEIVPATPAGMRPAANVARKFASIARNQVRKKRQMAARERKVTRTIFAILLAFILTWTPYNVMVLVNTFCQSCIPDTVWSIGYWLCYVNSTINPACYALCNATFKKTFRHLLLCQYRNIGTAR

[9] = inhibitors of larval lipid processing in zebrafish, primary screen, whole organism, PED6 fluorescence, gall bladder and intestine (AID 686;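 active means a full or partial loss of lipid-probe fluorescence in the fish gall bladder, intestine or both, judged by eye; inactive means no fluorescence loss, or compound toxic to the fish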;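 further: larvae 5 to 7 days old with five fish per well; signal comes from phospholipase A2 cleavage of quenched PED6 carried via bile; overnight exposure to compound and PED6 before scoring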); settings: Zebrafish larvae PED6 lipid processing, fluorescence scoring; screened at 20 µM (by protocol)
[10] = loss of swimming-algae plug formation – whole organism, Chlamydomonas reinhardtii, WT vs cilia-less mutant, absorbance, 96-well, primary screen (AID 463189); settings: Chlamydomonas reinhardtii gravitaxis, OD600 absorbance, 2 days; at 10 µM; stronger effect = higher value;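 further: 0% = wild type cc124 cells in DMSO and 100% = ciliumless bld1 mutant cells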
[11] = blockers of RIG-like receptor reporter activation – cell-based, Sendai virus stimulus, luciferase, 10K MLSCN set, TLR/RLR signaling modifier project, primary screen (AID 602276;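 active means inhibition at or above 50% at 10 µM; inactive means inhibition below 50%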;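 further: firefly luciferase from ISG56 promoter only with Renilla not read in this screen; 0% = Sendai virus plus DMSO and 100% = medium plus DMSO without virus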); settings: HEK293 RL24 IRF3 luciferase reporter, at 10 µM, stronger effect = higher value
[12] = TLR3 IRF3 reporter activation blockers – cell-based, poly I:C stimulus, luciferase, 10K MLSCN set, primary screen (AID 602277;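 active means inhibition of the reporter signal at or above 50%; inactive means inhibition below 50%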); settings: HEK293-TLR3 RL24 IRF3 luciferase reporter, at 10 µM, stronger effect = higher value
[13] = measured here: cell density z-score
[14] = measured here: nuclear c-Myc green intensity z-score
[15] = measured here: nuclear pErk red intensity z-score, stronger effect = higher value

SMILES	cell count [1]	inhibition [1]	inhibition of aggregation [2]	nuclei count [2]	inhibition [3]	nuclei count [3]	z-score [4, 13]	z-score [4, 14]	z-score [4, 15]	inhibition [5]	fluorescence slope [6]	NADPH fluorescence slope [7]	fluorescence slope [8]	outcome [9]	inhibition [10]	inhibition [11]	inhibition [12]
COc1ccc2c(c1)[nH]c1c(=O)n(CCN(C)C)cnc12	660	-3.5% (inactive)	-8.1% (inactive)	102%	23.1% (inactive)	135%	-1.37	2.24	-0.536	9.61% (inactive)	-0.449 (inactive)	-3.5e-05 (inactive)	0.00667 (inactive)	inactive	2.29% (inactive)	17% (inactive)	24.4% (inactive)
Nn1c(SCC(=O)Nc2ccc3c(c2)OCCO3)nnc1C(F)(F)F	598	0% (inactive)	-32.9% (inactive)	105%	-26.1% (inactive)	110%	0.295	-0.513	-1.34	10.9% (inactive)	-0.426 (inactive)	-5.4e-05 (inactive)	0.00501 (inactive)	inactive	11.3% (inactive)	12.4% (inactive)	21.3% (inactive)
COc1ccc2c(c1)n([O-])c1c([n+]2=O)CCC1	640	-4.7% (inactive)	-32.6% (inactive)	113%	-56.2% (inactive)	108%	-0.812	2.02	-1.59	3.49% (inactive)	-0.367 (inactive)	-3.5e-05 (inactive)	0.00434 (inactive)	inactive	-9.94% (inactive)	-10.3% (inactive)	99.2% (active)
Cn1c(=O)c2c(nc(Br)n2CCSc2ncccn2)n(C)c1=O	606	-12.8% (inactive)	5.2% (inactive)	103%	-13.4% (inactive)	150%	0.427	-0.0194	-1.04	21.4% (inactive)	-0.364 (inactive)	-1.4e-05 (inactive)	0.00613 (inactive)	inactive	36.1% (inactive)	5.45% (inactive)	6.81% (inactive)
CCn1nc(NC(=O)c2cccnc2)c2cc3ccccc3nc21	522	-0.4% (inactive)	-3.3% (inactive)	104%	-29.4% (inactive)	133%	0.0666	1.36	-0.336	-6.48% (inactive)	-0.423 (inactive)	-3.9e-05 (inactive)	0.00509 (inactive)	inactive	3.52% (inactive)	10.7% (inactive)	-6.02% (inactive)
CCN1CCc2c(C#N)c(N3CCCCC3)nc(NCc3ccccc3)c2C1	466	-4.8% (inactive)	16.8% (inactive)	89.7%	-51.6% (inactive)	112%	1.27	-1.37	-1.11	16.5% (inactive)	-0.472 (inactive)	-3.9e-05 (inactive)	0.00484 (inactive)	inactive	23.7% (inactive)	14.7% (inactive)	31.2% (inactive)
CN(C)CC(O)COc1ccc(-c2ccc(C#N)cc2)cc1 (configuration not stated)	626	-1.5% (inactive)	6.6% (inactive)	89.7%	-19.8% (inactive)	139%	0.638	-0.472	2.41	-2.59% (inactive)	-0.371 (inactive)	-4.8e-05 (inactive)	0.00456 (inactive)	inactive	98.7% (active)	-0.588% (inactive)	-4.77% (inactive)
C/C(=C\C(=O)O)CC(=O)O	333	-2.6% (inactive)	25.8% (inactive)	93.1%	-133% (inactive)	117%	0.304	-0.204	-2.54	19.4% (inactive)	-0.486 (inactive)	-0.000131 (inactive)	0.00465 (inactive)	inactive	-0.382% (inactive)	2.17% (inactive)	13.5% (inactive)
N#CC1=C(N)N(c2ccccc2)C(c2ccccc2)C1(C#N)C#N (configuration not stated)	635	-9.5% (inactive)	-8% (inactive)	97.6%	7.2% (inactive)	132%	0.909	-0.703	1.5	-6.59% (inactive)	-0.346 (inactive)	-7.8e-07 (inactive)	0.00486 (inactive)	inactive	58.7% (active)	16.9% (inactive)	17.3% (inactive)
COc1ccc2c(c1)[nH]c1c(=O)n(CC3CCCO3)cnc12 (configuration not stated)	702	-0.4% (inactive)	5.9% (inactive)	73.4%	-39.2% (inactive)	133%	1.51	-0.546	-1.36	-2.91% (inactive)	-0.423 (inactive)	-4.3e-05 (inactive)	0.00561 (inactive)	inactive	0.053% (inactive)	-17.6% (inactive)	-27.5% (inactive)
Cc1nc2c(o1)CCc1ccccc1C2O (configuration not stated)	606	3.6% (inactive)	-5% (inactive)	106%	-16.2% (inactive)	99.8%	3.05	-1.58	-1.98	15.5% (inactive)	-0.523 (inactive)	-4e-05 (inactive)	0.00553 (inactive)	inactive	19.1% (inactive)	2.65% (inactive)	14.8% (inactive)
O=C1C2ON(c3ccccc3)C(c3cccnc3)C2C(=O)N1c1ccccc1 (configuration not stated)	667	-4.7% (inactive)	-1.5% (inactive)	104%	-28.2% (inactive)	130%	0.476	0.609	-0.133	16% (inactive)	-0.503 (inactive)	-2.9e-05 (inactive)	0.00593 (inactive)	inactive	-4.82% (inactive)	-8.41% (inactive)	-21.8% (inactive)
CC(O)c1n(C)c(Cl)c[n+]1C (configuration not stated)	674	-10% (inactive)	-4% (inactive)	103%	-67.2% (inactive)	134%	-2.1	-0.307	2.29	18.6% (inactive)	-0.454 (inactive)	-4.6e-05 (inactive)	0.0053 (inactive)	inactive	-6.3% (inactive)	17% (inactive)	10.8% (inactive)
Cc1cc(C)n(C(=O)CNC(=O)C2COc3ccccc3O2)n1 (configuration not stated)	659	-7.8% (inactive)	-13.6% (inactive)	105%	-92.7% (inactive)	124%	0.273	-1.59	0.636	3.66% (inactive)	-0.393 (inactive)	-4.6e-05 (inactive)	0.00449 (inactive)	inactive	15.9% (inactive)	15.9% (inactive)	20.1% (inactive)
COC(=O)c1cc(=O)n2c(-c3ccc(OC)cc3)csc2n1	468	-6.9% (inactive)	8.7% (inactive)	104%	-46.8% (inactive)	133%	-0.555	0.15	-1.12	1.98% (inactive)	-0.383 (inactive)	-3.1e-05 (inactive)	0.00743 (inactive)	inactive	-2.61% (inactive)	18.2% (inactive)	19.9% (inactive)
Cc1ccc2[nH]c3c(N4CCOCC4)ncnc3c2c1	599	-3.9% (inactive)	18.9% (inactive)	82.9%	-12.3% (inactive)	152%	-1.33	0.984	0.577	-1.98% (inactive)	-0.16 (inactive)	-2.2e-05 (inactive)	0.00605 (inactive)	inactive	-1.47% (inactive)	-15.5% (inactive)	-85.9% (inactive)
CC(CCc1ccccc1)NCC(O)c1ccc(O)c(C(N)=O)c1 (configuration not stated)	612	-8.1% (inactive)	-15.6% (inactive)	103%	-7.9% (inactive)	107%	0.375	-0.198	-0.807	13.3% (inactive)	-0.442 (inactive)	2.9e-05 (inactive)	0.00425 (inactive)	inactive	10.1% (inactive) and -0.75% (inactive)	-17.5% (inactive)	5.32% (inactive)
N#C/C(C(=O)NCc1ccco1)=C1/SC(Cc2ccc(F)cc2)C(=O)N1c1ccccc1 (configuration not stated)	598	4.7% (inactive)	-63.4% (inactive)	75.6%	-13.2% (inactive)	108%	0.348	0.139	0.51	-2.09% (inactive)	-0.437 (inactive)	-2.8e-05 (inactive)	0.00419 (inactive)	inactive; toxic	-7.54% (inactive)	11.5% (inactive)	20.4% (inactive)
c1ccc2c(c1)[nH]c1c(N3CCC4(CC3)OCCO4)ncnc12	543	-0.4% (inactive)	-24.1% (inactive)	94.4%	-72.3% (inactive)	119%	-0.995	0.207	-1.27	-6.59% (inactive)	-0.384 (inactive)	-3.4e-05 (inactive)	0.00574 (inactive)	inactive	-1.55% (inactive)	2.08% (inactive)	-40% (inactive)
CC(C)(C)NCc1cc2ccccc2[nH]c1=O	585	4.5% (inactive)	-3.4% (inactive)	102%	-165% (inactive)	146%	-1.28	1.15	0.508	16.8% (inactive)	-0.451 (inactive)	-4.7e-05 (inactive)	0.00463 (inactive)	inactive	3.94% (inactive)	12.2% (inactive)	18.4% (inactive)
O=C(Nc1ccccn1)NC(C(F)(F)F)C(F)(F)F	669	-2.9% (inactive)	-15.1% (inactive)	118%	-56% (inactive)	139%	0.555	0.584	0.451	9.91% (inactive)	-0.472 (inactive)	-0.000163 (inactive)	0.00603 (inactive)	inactive	12.6% (inactive)	0.13% (inactive)	5.13% (inactive)
